Sampled rows, rich in hits. Any-hit rate of the full collection: about 2.6%.
BaF3 tox = parental Ba/F3 viability inhibition as JAK2V617F counter-screen; AID 1486; CellTiter-Glo ATP luminescence; 1.1% of 220,000 active; inhibition, % at 5.6 µM;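 active = inhibition above a per-campaign cutoff, the mean inhibition of all tested compounds plus 3 SD, cut at about 27% in these data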;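 also: 0% = DMSO wells and 100% = JAK Inhibitor I control wells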
Ba/F3 V617F tox = loss of viability in JAK2V617F-driven Ba/F3 cells; AID 1446; inhibition, % at 5.6 µM; Ba/F3 EpoR-JAK2V617F viability, ATP luminescence; 1.1% of 220,000 active;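 active = inhibition above the campaign mean plus 3 SD over all tested compounds, cut at about 24% in these data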;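 also: cytokine-independent growth of Ba/F3 cells driven by EpoR plus mutant JAK2; 0% = DMSO-treated cells and 100% = JAK inhibitor I control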
GPR7 antag = blocks human GPR7 receptor signaling; P48145; GPR7-expressing cells, fluorescence antagonist assay; inhibition, % at 4.4 µM; 1.1% of 290,000 active; AID 1861; in the data active = inhibition above about 16%, passing the limit was not always enough;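 also: cells stimulated with the agonist NPW; 0% = agonist with vehicle and 100% = vehicle without agonist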
Target sequence (P48145 whole entry, looked up): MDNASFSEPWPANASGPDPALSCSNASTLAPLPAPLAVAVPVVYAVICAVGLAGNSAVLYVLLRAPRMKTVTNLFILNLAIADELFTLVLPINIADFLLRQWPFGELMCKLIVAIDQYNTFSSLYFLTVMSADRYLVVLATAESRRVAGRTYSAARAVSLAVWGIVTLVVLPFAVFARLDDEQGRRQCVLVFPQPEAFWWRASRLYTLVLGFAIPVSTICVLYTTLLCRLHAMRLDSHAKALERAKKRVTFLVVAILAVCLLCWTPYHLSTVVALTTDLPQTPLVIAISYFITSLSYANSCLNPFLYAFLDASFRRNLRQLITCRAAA
KLF5 inh = kruppel-like factor 5 inhibition; 0.23% of 290,000 active; inhibition, % at 5 µM; DLD-1 KLF5 promoter-luciferase reporter, luminescence;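 active = inhibition above a per-plate limit of that plate's mean compound inhibition plus 3 SD, cut at about 60% in these data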;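 also: 0% = DMSO wells and 100% = LY294002 at 200 µM; higher means less KLF5 promoter-driven luciferase light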
IEC-6 tox = IEC-6 cytotoxicity, counter-screen for KLF5 inhibitors; luminescence viability; inhibition, % at 5 µM; 0.78% of 290,000 active;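 also: 0% = plate median of test compound wells and 100% = cytotoxic reference compound wells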
DNA FID counter = displaces DNA intercalator in HCV helicase counter-screen; DNA fluorescent intercalator displacement, fluorescence; 0.17% of 290,000 active; inhibition, % at 7.9 µM; in the data active = inhibition above about 37%;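 also: 0% = vehicle and 100% = reference compound; higher means more ethidium bromide displaced from hairpin DNA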
IEC-6 cytotox cf = confirmation of cytotoxic compounds in rat IEC-6 intestinal epithelial cells. inhibition, % at 5 µM. shares compounds with IEC-6 tox. IEC-6 rat intestinal epithelial viability, luminescence. 63% of 1,900 active;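 also: 0% = vehicle and 100% = reference cytotoxic drug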
* = called active by the depositor. Rule as the data show it, unless noted: active = inhibition above about 22%; inactive = the rest.

Screening COc1ccc(-c2[nH]ncc2CN2CCN(c3ccc(F)cc3)CC2)cc1 returned BaF3 tox -1, Ba/F3 V617F tox -3, GPR7 antag -5, KLF5 inh -8, IEC-6 tox -3 and DNA FID counter -1.
`Cc1nc2ccccc2cc1OCc1ccccc1` gave BaF3 tox 8, Ba/F3 V617F tox 0, GPR7 antag -3, KLF5 inh 11, IEC-6 tox 1 and DNA FID counter -13.
For COc1cccc(NC(=O)COC(=O)c2c(-c3ccccc3)noc2C)c1 the results were BaF3 tox 7, Ba/F3 V617F tox -3, GPR7 antag -6, KLF5 inh 0, IEC-6 tox 2 and DNA FID counter -14.
For O=C(NC1CC2CCCC(C1)N2C(=O)Nc1ccc(Cl)c(C(F)(F)F)c1)C1CC1 (configuration not stated) the results were BaF3 tox -2, Ba/F3 V617F tox -1, GPR7 antag -3, KLF5 inh -8, IEC-6 tox 1 and DNA FID counter -3.
For COc1cc2nc(=S)n3[nH]c(CCn4nc(C)cc4C)nc3c2cc1OC the results were BaF3 tox 7, Ba/F3 V617F tox 4, GPR7 antag -3, KLF5 inh 10, IEC-6 tox 53*, DNA FID counter -18 and IEC-6 cytotox cf 8.
COc1cc(OC)cc(-c2oc3cccnc3c2C#CCCO)c1 was read as GPR7 antag -3, KLF5 inh -20, IEC-6 tox 25*, DNA FID counter -31 and IEC-6 cytotox cf 17.
Cc1nnc(NC(=O)c2nc(S(=O)(=O)Cc3ccccc3)ncc2Cl)s1 was read as GPR7 antag -16, KLF5 inh 5, IEC-6 tox 34*, DNA FID counter -15 and IEC-6 cytotox cf -4.
Screening COc1ccc(N(CC(=O)Nc2ccccc2OC)S(=O)(=O)c2ccc(NC(C)=O)cc2)cc1 returned GPR7 antag 13, KLF5 inh 35, IEC-6 tox 38*, DNA FID counter -31 and IEC-6 cytotox cf 32*.
`O=S(=O)(c1ccccc1)c1nc(NCc2ccccc2)sc1Cl` gave BaF3 tox 5, Ba/F3 V617F tox -1, GPR7 antag -14, KLF5 inh -22, IEC-6 tox -1 and DNA FID counter -16.
O=[N+]([O-])c1cccc(C=Nc2cccc3ccccc23)c1O was read as GPR7 antag -7, KLF5 inh -39, IEC-6 tox 32*, DNA FID counter 8 and IEC-6 cytotox cf 12.
Cc1ccc(Nc2nc(N/N=C/c3c[nH]c4ccccc34)nc(N3CCOCC3)n2)cc1 was read as BaF3 tox 62*, Ba/F3 V617F tox 80*, GPR7 antag -22, KLF5 inh -30, IEC-6 tox 90*, DNA FID counter -19 and IEC-6 cytotox cf 94*.
Screening CCc1nnc(NC(=O)c2ccc(S(=O)(=O)N(CC)Cc3ccccc3)cc2)o1 returned BaF3 tox 6, Ba/F3 V617F tox 0, GPR7 antag -4, KLF5 inh 23, IEC-6 tox 26*, DNA FID counter -42 and IEC-6 cytotox cf 2.
CC(=O)Nc1ccc(S(=O)(=O)N2CCCc3ccccc32)cc1 was read as BaF3 tox 20, Ba/F3 V617F tox 22, GPR7 antag -4, KLF5 inh 4, IEC-6 tox 40*, DNA FID counter -5 and IEC-6 cytotox cf 42*.
For COc1ccc(/C=N/Nc2nnc(C)n2N)cc1OC(C)=O the results were GPR7 antag -10, KLF5 inh -26, IEC-6 tox -7 and DNA FID counter -5.
For O=C(Nc1ccn(Cc2c(F)c(F)cc(F)c2F)n1)c1ccc(COc2ccccc2Cl)cc1 the results were BaF3 tox 2, Ba/F3 V617F tox -1, GPR7 antag -1, KLF5 inh -27, IEC-6 tox 2 and DNA FID counter -8.
`Cc1c(C(=O)OCC2CCCO2)[nH]c2c1C(=O)CC(c1ccco1)C2` (configuration not stated) gave BaF3 tox 4, Ba/F3 V617F tox 11, GPR7 antag -2, KLF5 inh -14, IEC-6 tox 38*, DNA FID counter -12 and IEC-6 cytotox cf 47*.
Fc1ccccc1Nc1ncnc2c1nnn2Cc1ccccc1 was read as GPR7 antag 34, KLF5 inh -31, IEC-6 tox -2 and DNA FID counter -2.

High-throughput results: PubChem, The Scripps Research Institute Molecular Screening Center
